From PubChem BioAssay (Tox21)
Inconclusive results are not listed. A number with no mark means an inactive call. Activity calls are given as the source filed them. Calls come from the whole dose curve; as a rule, active = well fitted activation curve with a large enough effect in the repeat runs; inconclusive = weak or mixed curves; inactive = no such curve, though single readings can be large or run the other way.

Assay: qHTS assay for small molecules that induce genotoxicity in human embryonic kidney cells expressing luciferase-tagged ATAD5 (AID 651632); note: nearly all actives have a fitted effect of over 15% in size
Conditions: HEK293T ATAD5-luciferase induction, 16 h; series mostly up to 83.3 µM; activation: at the top concentration
Excerpt: U.S. Tox21 Program National Center for Advancing Translational Sciences [NCATS] NIH Chemical Genomics Center [NCGC] U.S. Environmental Protection Agency [EPA] National Institutes of Environmental Health Sciences [NIEHS] National Toxicology Program [NTP] U.S. Food and Drug Administration [FDA] Tox21 Assay Overview: As cancer cells divide rapidly and during every cell division they need to duplicate their genome by DNA replication. The failure to do so results in the cancer cell death. Based on this concept, many chemotherapeutic agents were developed but have limitations such as low efficacy and severe side effects etc. A new cell based assay was developed to find the compounds that effectively block DNA replication either by directly damaging DNA or by inhibiting other cellular mechanisms. Enhanced Level of Genome Instability Gene 1 (ELG1; human ATAD5) protein levels increase in response to various types of DNA damage. Using a luciferase reporter-gene tagged with ATAD5, a cell-based assay [developed by Kyungjae Myung, NHGRI, NIH] was used to measure the induction of ATAD5 in human embryonic kidney cells (HEK293T). So, increase in luciferase activity can be used to identify the compounds that cause genetic stress.
Tox21 Assay Protocol Summary: For genotoxicity screening, 2,000 cells in 5 uL/well were dispensed into white, solid-bottom 1536-well plates using a Multidrop Combi (Thermo Scientific) dispenser. Following transfer of 23 nL compound or DMSO vehicle by a pin tool, the plates were incubated 16 hr at 37C and 5% CO2. 5 ul Amplite (AAT Bioquest, Inc.) was then added to each plate and following 30 min incubation at room temperature, luciferase activity was quantified on a ViewLux CCD-based plate reader.
% is set by controls: 0 for no effect and ±100 for the full control effect.

Row | SMILES | activation | Potency
1 | CN(C)C(=O)Nc1ccccc1 | -1.04% | 
2 | C[C@H](O)C(=O)Nc1c(I)c(C(=O)NC(CO)CO)c(I)c(C(=O)NC(CO)CO)c1I | -2.39% [at 39.1 µM] | 
3 | COc1cccc(OC)c1 | -4.12% | 
4 | NS(=O)(=O)c1cc2c(cc1Cl)NC(CSCc1ccccc1)=NS2(=O)=O | -3.23% [at 39.1 µM] | 
5 | C=CCn1c(=O)n([C@@H]2O[C@H](CO)[C@@H](O)[C@H]2O)c2nc(N)[nH]c(=O)c21 | 2.7% | 
6 | O=C(O)/C=C/c1ccc(Cn2ccnc2)cc1 | 1.9% [at 39.1 µM] | 
7 | N#CCc1ccccc1[N+](=O)[O-] | -4.29% | 
8 | CC(=O)OC(C)(C)C | 0.718% | 
9 | CCCCN(CCO)CCO | 0.504% | 
10 | CC(=O)NC(Cc1ccccc1)C(=O)O (stereo not given) | -1.52% | 
11 | CC(C)c1cccc(O)c1 | 1.36% [at 95.3 µM] | 
12 | Cc1cc(C)c(NC(=O)CN(CC(=O)O)CC(=O)O)c(C)c1Br | -1.72% | 
13 | CCCCc1ccc2cccc(S(=O)(=O)O)c2c1 | 1.38% | 
14 | COc1cc(CCC(C)=O)ccc1O | 0.978% | 
15 | CCC(C)OC(=O)N1CCCCC1CCO (stereo not given) | -1.35% | 
16 | NCCNC(=O)c1ccc(Cl)cn1 | 2.9% | 
17 | CC(C)c1cccc(C(C)C)c1N | -1.71% | 
18 | CC(C)(O)Cc1ccccc1 | -0.857% | 
19 | NS(=O)(=O)c1cc2c(cc1C(F)(F)F)NC(Cc1ccccc1)NS2(=O)=O (stereo not given) | -1.44% [at 39.1 µM] | 
20 | C=C(C)C(=O)OCCC(C)OC(=O)C(=C)C (stereo not given) | 3.28% | 

Row | SMILES | activation | Potency
21 | CCCCCCOC(=O)c1ccccc1O | 3.41% | 
22 | CCCOc1ccccc1-c1nc2n[nH]nc2c(=O)[nH]1 | -0.568% | 
23 | CC(C)CCCCCCN | 1.26% | 
24 | CCCC(C)C(=O)O (stereo not given) | -2.06% | 
25 | COc1nc(C)nc(N)n1 | 2.4% | 
26 | CCCCCC[C@@H](CCC)C(=O)O | 3.98% | 
27 | Fc1ccccc1-c1ccccc1 | 0.612% [at 95.3 µM] | 
28 | C(=C(c1ccccc1)c1ccccc1)c1ccccc1 | -0.591% | 
29 | CCCCCCCCCCC1CO1 (stereo not given) | 0.873% | 
30 | CC1(C)SC(C)(C)SC(C)(C)S1 | -1.53% | 
31 | CCCCNc1ccccc1 | -2.05% | 
32 | OC/C=C/c1ccccc1 |  | inactive
33 | CCC(C(=O)NC(N)=O)c1ccccc1 (stereo not given) |  | inactive
34 | CO[Si](OC)(OC)OC | -0.926% | 
35 | Nc1[nH]c(=O)ncc1F | -0.994% [at 39.1 µM] | 
36 | CCCCCCCCCCCl | 0.907% [at 95.3 µM] | 
37 | N#CC1(O)CCCCC1 | 0.795% [at 95.3 µM] | 
38 | COc1cccc(Br)c1 | 0.436% | 
39 | CCN1CCN(c2cc3c(cc2F)c(=O)c(C(=O)O)cn3C2CC2)CC1 | 4.38% | 
40 | CCn1cc(C(=O)O)c(=O)c2cc(F)c(N3CCN(C)CC3)cc21 | -0.884% | 
